Compound activity (PubChem BioAssay)
Not all results are given here.
aSyn 5UTR act = Activators via SNCA 5'UTR binding, MLPCN; alpha-synuclein 5'UTR reporter, activators screen; activity score, % (tested at 7.5 µM), hits read low; actives 7.1% (n = 300,000); AID 1814, 2009; in the data active = activity score below about -60%
Of the large screens only hits and unclear results are named; the others gave an inactive call.

N#CC(=C1CCCC1)c1nc(-c2ccccc2)cs1	aSyn 5UTR act -186.6
CC(O)CNc1ncnc2cc(-c3ccc(F)cc3)sc12 (stereo not drawn)	aSyn 5UTR act -62
NC(=S)N=Nc1c(O)n(Cc2ccc(Br)cc2)c2ccccc12	none
N/C(=N\OC(=O)c1cccs1)c1cccc([N+](=O)[O-])c1	aSyn 5UTR act -130.4
Cc1ncc(CO)c(/C=N/N=C/c2ccccc2O)c1O	aSyn 5UTR act -89
Cc1ccc2nc(-c3ccc(N4C(=O)CC(N5CCN(CCO)CC5)C4=O)cc3)sc2c1 (stereo not drawn)	aSyn 5UTR act -87
CCCOc1ccc(C(=O)C(CN2CCOCC2)c2ccccc2)cc1 (stereo not drawn)	aSyn 5UTR act -120
CCOC(=O)CN1C(=O)S/C(=C/c2cc(C)n(-c3ccccn3)c2C)C1=O	aSyn 5UTR act -150
Cc1cc(N2CCN(Cc3cn(C)nc3-c3ccccc3F)CC2)cc(C)n1	none
O=C(NCc1ccco1)/C(=C/c1cccc(C(F)(F)F)c1)c1nc2ccccc2[nH]1	aSyn 5UTR act -84
CC(=O)N(C1=C(N)C(=O)c2ccccc2C1=O)c1ccccc1	none
COc1ccc(C(=O)/C=C/c2ccccc2)c(O)c1	aSyn 5UTR act -111
COc1ccc(/C(O)=C/c2nc3ccccc3n(-c3ccccc3)c2=O)cc1	aSyn 5UTR act -84.3
Cc1cc(NC(=O)CCSc2ccccc2)ccc1Br	aSyn 5UTR act -62
Cc1ccc(C(=O)N/C(N)=N/c2nc3ccccc3o2)cc1	aSyn 5UTR act -114.1
O=[N+]([O-])c1ccccc1-c1ccc(C(=S)N2CCCC2)o1	aSyn 5UTR act -132
C(=N\Nc1ncnc2ccccc12)/c1ccccc1	aSyn 5UTR act -212.4
c1ccc(-c2nnnc3ccccc23)cc1	aSyn 5UTR act -165
O=C(c1ccccc1Br)N1CCCC(c2nc(-c3cccs3)no2)C1 (stereo not drawn)	aSyn 5UTR act -63
CC(C)CCNC(=O)C(=O)NC1CCCC1	aSyn 5UTR act -134.4
Cc1ccc(-c2nc3ccccn3c2NCc2ccc3c(c2)OCO3)cc1	aSyn 5UTR act -163.2
O=C(Cc1ccc(Cl)cc1)Nc1ncc([N+](=O)[O-])s1	aSyn 5UTR act -131
CCCN1CCC(=O)N([C@H](CSc2ccc(C)cc2)c2ccccc2)CC1	aSyn 5UTR act -181.0
Cn1/c(=N/NC(=O)c2ccccc2Br)sc2ccccc21	aSyn 5UTR act -75
O=C(CSc1nnc(-c2cccnc2)o1)Nc1ccccn1	aSyn 5UTR act -146.6
CC(C)(C)n1ncc2c(=O)n(CC(=O)NCc3ccco3)cnc21	aSyn 5UTR act -92.9
CCCCCCc1nnc(NC(=O)c2ccco2)s1	aSyn 5UTR act -66.7
Cc1ccc(C(=O)Nc2ccc(N3CCN(C)CC3)cc2)c(Cl)c1	aSyn 5UTR act -162
N#CCSc1ccc(-c2nc3ccccc3[nH]2)cn1	aSyn 5UTR act -239
Cc1ccc(Nc2nc(N)nc(CSc3ncccn3)n2)cc1	aSyn 5UTR act -132.2
Cc1cc(C)n2nc(C(=O)Nc3ccc4c(c3)OCO4)cc2n1	aSyn 5UTR act -84.3
c1ccc(OCc2nc3ccccc3[nH]2)cc1	aSyn 5UTR act -153
COc1ccc(OC)c(Cc2nnc(CCC(=O)N3CCCCCC3)o2)c1	aSyn 5UTR act -74
Cc1cccc(C(=O)NC2=NCCS2)c1	aSyn 5UTR act -56
Cc1ccc(-c2nc3sc4c(c3c(=O)n2N)CCCC4)cc1	aSyn 5UTR act -107.2
Cn1cc(Br)c(C(=O)Nc2ncc(Br)s2)n1	aSyn 5UTR act -147
COc1ccc(C(=O)COc2ccc(F)cc2)c(O)c1	aSyn 5UTR act -119
Cc1cc(C)n(-c2nc(Nc3ccccc3C(F)(F)F)nc(-n3nc(C)cc3C)n2)n1	none
Cc1cccc(NC(=O)c2ccc(OC3CSC3)cc2)c1	aSyn 5UTR act -177
O=C(Nc1nc(-c2ccncc2)cs1)c1ccco1	aSyn 5UTR act -86
Cc1ccc(NC2=C(Cl)C(=O)OC2OC(C)C)c(C)c1 (stereo not drawn)	none
CN(C)/N=C/c1ccc(N2CCOCC2)cc1	aSyn 5UTR act -96
COc1ccccc1NC(=O)C(=O)N/N=C(\C)CC(=O)Nc1ccc(OCc2ccccc2)cc1	aSyn 5UTR act -62
CC(=O)Nc1cc2nn(-c3ccccc3)nc2cc1Cl	aSyn 5UTR act -123
O=C(Nc1ncccc1Cl)c1ccc2c(c1)OCCO2	aSyn 5UTR act -119
N#Cc1nc(-c2ccc(Cl)cc2)oc1NCCc1ccccn1	aSyn 5UTR act -155.5
O=C(COC(=O)CCN1C(=O)/C(=C\C=C\c2ccccc2)SC1=S)Nc1cc(F)ccc1F	none
CCCc1cc(C(=O)Nc2ccc(F)cc2F)no1	aSyn 5UTR act -116.0
CN(C(=O)COC(=O)c1ccc(Cl)cc1N)C1CCCCC1	aSyn 5UTR act -82
CCCCC1CCC(c2nc(-c3cccnc3)no2)CC1 (stereo not drawn)	aSyn 5UTR act -91.5
C=CCn1c(C)cc(-c2csc(NC(=O)C3=COCCO3)n2)c1C	aSyn 5UTR act -89.4
Fc1ccc(/C=N/NC2=Nc3cccc4cccc2c34)cc1	aSyn 5UTR act -294
CC(=O)n1nc(-c2ccco2)nc1SCc1ccccc1	aSyn 5UTR act -88.7
O=C(Nc1ccc(OC(F)(F)F)cc1)c1ccc2nc[nH]c2c1	aSyn 5UTR act -64.3
COc1cccc(N=CC=C2OC(C)(C)C(C)(C)O2)c1	aSyn 5UTR act -98.6
C/C(=N/NC(=O)c1cccs1)c1ccco1	aSyn 5UTR act -100
O=C(Nc1cc(-c2ccccc2)[nH]n1)c1ccc(Cl)cc1	aSyn 5UTR act -123.7
Oc1ccccc1-c1cc(-c2cccc(F)c2)n[nH]1	aSyn 5UTR act -233.9
NC(=O)c1c(NC(=O)c2ccco2)sc2c1CCC2	aSyn 5UTR act -277
Cc1cc2ccccn2c1C(=O)Nc1cccc(Cl)c1	aSyn 5UTR act -113
Cc1cc(C(=O)Nc2sc(C)c(C)c2C#N)no1	aSyn 5UTR act -170.4
NS(=O)(=O)c1ccc2nc(NC(=O)c3ccc(Br)o3)sc2c1	aSyn 5UTR act -141
Cc1cccc(C(=O)Nc2ccc3c(c2)ncn3C)c1	aSyn 5UTR act -112
CSc1ccc(NC(=O)Nc2ccccc2C(N)=O)cc1	aSyn 5UTR act -92.0
CCCN1C=CC(=C2C(=O)c3ccccc3C2=O)C=C1	none
Cc1ccc(/C=C/c2nnc(-c3ccccc3)o2)cc1	aSyn 5UTR act -108.8
NC1=NN=C(c2ccc3c(c2)OCCO3)CS1	none
Cc1ccc(NC(=O)C2COc3ccccc3O2)c(C)c1 (stereo not drawn)	aSyn 5UTR act -110.0
Cc1cc(C)nc(SCC(=O)NC2=NN=C(c3ccc(Br)cc3)CS2)n1	aSyn 5UTR act -74.0
CCCC(=O)n1nc(-c2ccc(Cl)cc2)nc1SC	aSyn 5UTR act -84.1
O=C(Nc1ccc(F)c(Cl)c1)c1nsc(Cl)c1Cl	aSyn 5UTR act -110.4
Cc1ccc(C(=O)Nc2cccnc2)cc1Cl	aSyn 5UTR act -172
CCCc1nnc(NC(=O)c2cc3ccccc3o2)s1	aSyn 5UTR act -88
COc1ccc(C(=O)Nc2ccccc2C(=O)O)cc1Cl	aSyn 5UTR act -123
Oc1ccc(COCc2ccccc2)c2cccnc12	none
C(=C\c1ccco1)/c1nc2ccccc2[nH]1	aSyn 5UTR act -141
Cn1cnnc1SCC(=O)Nc1ccc2nc(SCc3ccccc3F)sc2c1	aSyn 5UTR act -163
O=C(CSc1nnc(-c2cccs2)o1)N1CCCCC1	aSyn 5UTR act -99.1
Nc1nnc(SCc2cn3cc(Cl)ccc3n2)s1	aSyn 5UTR act -97
CC[n+]1c(/C=C/Nc2ccccc2)sc2ccccc21	aSyn 5UTR act -83
O=C(Nc1ccccc1C(F)(F)F)c1cc(-c2ccco2)on1	aSyn 5UTR act -127
Cc1cnnc2ccc3c(no[n+]3[O-])c12	aSyn 5UTR act -93
Cc1cc(C)nc(Sc2ncnc3c2oc2ccccc23)n1	aSyn 5UTR act -64.4
CN(C)c1ccc(/C=C(\C#N)c2ccccn2)cc1	none
